High-throughput results: PubChem BioAssay, National Center for Advancing Translational Sciences (NCATS)
PLK1 PBD block = blocks phosphopeptide binding to human PLK1 polo-box domain; Plk1 PBD binding of FITC phosphopeptide, fluorescence polarization; Potency, µM, inactives show max response, negative = inhibition, most hits filed as inhibitors; 360,000 compounds, 2.8% hits; AID 720504; also: series mostly up to about 57 µM; % is scaled to controls: 0 for no effect and ±100 for the full control effect; nearly all actives have a fitted effect of over 65% in size
Target sequence (P53350 whole entry, looked up, the tested form may be a part): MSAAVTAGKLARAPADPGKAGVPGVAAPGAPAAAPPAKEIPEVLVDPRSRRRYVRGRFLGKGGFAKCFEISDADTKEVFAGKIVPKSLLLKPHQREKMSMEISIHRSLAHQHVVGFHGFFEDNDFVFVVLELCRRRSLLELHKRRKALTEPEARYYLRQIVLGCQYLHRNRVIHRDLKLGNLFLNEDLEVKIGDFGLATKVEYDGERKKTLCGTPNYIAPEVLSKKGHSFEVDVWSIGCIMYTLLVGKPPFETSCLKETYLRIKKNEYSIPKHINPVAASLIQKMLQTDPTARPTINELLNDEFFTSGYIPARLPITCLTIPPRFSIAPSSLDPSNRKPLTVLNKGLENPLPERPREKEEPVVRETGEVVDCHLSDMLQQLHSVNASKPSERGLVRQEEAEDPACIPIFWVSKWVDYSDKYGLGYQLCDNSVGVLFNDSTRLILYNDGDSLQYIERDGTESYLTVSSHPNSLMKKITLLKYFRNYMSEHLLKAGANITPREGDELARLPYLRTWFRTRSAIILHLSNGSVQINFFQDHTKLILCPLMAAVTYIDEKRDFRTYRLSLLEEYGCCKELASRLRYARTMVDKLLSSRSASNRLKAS
Sfp inh = Sfp phosphopantetheinyl transferase inhibition; Q9F4F7; 310,000 compounds, 3.5% hits; Biochemical Sfp PPTase activity, qHTS; AID 1490; Potency, µM, inactives show largest response in the series, negative = inhibition, hits mostly inhibitors;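 also: the enzyme is Sfp with the accession as filed and its product quenches rhodamine fluorescence; 0% = enzyme reaction without inhibitor and -100% = no enzyme wells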
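Step 1, compound plus 15 nM Sfp-PPTase, 15 min, room temperature. Step 2, add rhodamine-CoA (5 uM) and BHQ-2-YbbR (12.5 uM). Step 3, read 525/598 nm fluorescence at 0 and 30 min.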
HP1b binding inh = blocks HP1-beta chromodomain binding to methylated histone tails; 390,000 compounds, 0.56% hits; AlphaScreen HP1-beta / biotin-H3K9me3 peptide binding; P83916; Potency, µM (titrated, usually from 114 µM), without a hit: top-dose activity change, negative = inhibition, actives largely listed as inhibitors; also: nearly all actives have a fitted effect of over 70% in size
Target sequence (P83916 whole entry, looked up): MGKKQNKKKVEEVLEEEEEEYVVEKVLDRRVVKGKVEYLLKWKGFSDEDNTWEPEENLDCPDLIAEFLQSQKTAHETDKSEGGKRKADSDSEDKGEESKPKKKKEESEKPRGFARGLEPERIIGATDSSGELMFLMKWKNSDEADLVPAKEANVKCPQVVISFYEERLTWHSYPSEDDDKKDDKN
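Compound inhibition of the preformed complex between 50 nM HP1-beta and 50 nM biotinylated H3K9me3 peptide was read by AlphaScreen. Buffer was PBS pH 7.4 with 0.01% Tween-20. Incubations ran 30 min at room temperature, with 10 ug/mL donor/acceptor beads.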
JMJD2A Tudor = blocks the human JMJD2A Tudor domain; O75164; AlphaScreen JMJD2A-Tudor / H3K4me3 peptide binding; Potency, µM (titrated, usually from 114 µM), inactives show top-dose activity change, negative = inhibition, hits mostly inhibitors; 390,000 compounds, 4.4% hits; also: % is scaled to controls: 0 for no effect and ±100 for the full control effect; nearly all actives have a fitted effect of over 50% in size
G9a block = G9a (human) methyltransferase inhibition; G9a H3K9 monomethylation, AlphaScreen, 2 h; Potency, µM (top dose mostly 102 µM), inactives show at the highest dose activity, negative = inhibition, most hits filed as inhibitors; 350,000 compounds, 8.8% hits; also: % is scaled to controls: 0 for no effect and ±100 for the full control effect; nearly all actives have a fitted effect of over 75% in size
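G9a (20 nM) was preincubated 15 min with compound, then reacted 2 h at room temperature with 500 nM biotin-H3K9 peptide and 20 µM SAM. Monomethyl-H3K9 detected by AlphaScreen using anti-H3K9me1 antibody.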
BAZ2B block = inhibitors of human BAZ2B bromodomain. AlphaScreen BAZ2B-H3K14Ac peptide displacement. Q9UIF8. Potency, µM (titrated, usually from 114 µM), for the others: top-dose activity change, negative = inhibition, hits mostly inhibitors. 360,000 compounds, 4.4% hits; also: % is scaled to controls: 0 for no effect and ±100 for the full control effect; nearly all actives have a fitted effect of over 60% in size
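Protein-peptide AlphaScreen: BAZ2B 50 nM, b-H3K14Ac 50 nM, 1x PBS pH 7.4 + 0.01% Tween-20. Preincubation 30 min RT; cpd 30 min RT (top 110 uM); beads 20 min RT, light-protected.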
* marks the source's active call; other numbers are inactive results; u = inconclusive; x = no result shown; ! = not active in a repeat; [ ] = remark or other dose. Sampled rows, rich in hits. Any-hit rate of the full collection: about 12%. Calls follow the shape of the dose curve; as a rule, active = well fitted curve in the direction sought with a large enough effect; inconclusive = small, poorly fitted or top-dose-only effect, or another doubt; inactive = no such curve, though single readings can be large; an effect the other way counts as inactive or inconclusive. Potency is read from the fitted curve at half-maximal effect.

SMILES | PLK1 PBD block | Sfp inh | HP1b binding inh | JMJD2A Tudor | G9a block | BAZ2B block
CC1=CS(=O)(=O)CC1Sc1nc2ccccc2[nH]1 (configuration not stated) | -8.1% | -6.0% | 23.9% | -34.5% | 79.4µM* | -6.2%
CN(C)c1ccc(CNc2ccccn2)cc1 | -5.0% | 21.0% | -14.3% | 56.2µM* | u | 50.1µM*
c1coc(-c2nn3c(-c4ccco4)nnc3s2)c1 | -17.3% | -12.3% | 19.9% | u | u | u
Cn1c(=N)n(CC(=O)c2ccc(Br)s2)c2ccccc21 | -6.8% | -1.8% | 33.6% | -6.3% | u | -3.3%
COc1cc(CN2CCN(C(=O)c3cccc4ccccc34)CC2)cc(OC)c1OC | -9.5% | -3.2% | u | 20µM* | 20µM* | 56.2µM*
COc1ccccc1OCCOCCOc1ccc(C)cc1[N+](=O)[O-] | -8.3% | 0.2% | 28.8% | -19.3% | 2.8%[59 µM] | 5.1%
CC(=O)Oc1ccc(-c2csc(Nc3ccc(S(N)(=O)=O)cc3)n2)cc1 | -10.9% | 8.6% | -4.7% | u | -34.2% | -7.5%
COC(=O)c1ccccc1NC(=S)NC(=O)c1cccc2ccccc12 | 6.7µM* | -0.3% | -20.5% | -16.4%[11.4 µM] | 6.4% | u
O=C(O)/C=C/C(=O)NNC(=O)c1ccc(Br)cc1 | -6.2% | -10.5% | 32.2% | -7.4% | 25.1µM* | -2.1%
Cc1cccn2cc(COc3ccc(-c4ccccc4)cc3)nc12 | -0.4% | 35.5µM* | -4.5% | -25.0% | -2.5%[59 µM] | u
Cc1ccc(N2CCN(CC3CC=CCC3)CC2)cc1 (configuration not stated) | -9.1% | -1.6% | u | u | -11.7%[59 µM] | u
COc1ccc(-n2c(Cc3cccn3C)nnc2SCC(=O)Nc2ccc(C)c(Cl)c2)cc1 | 0.3% | -5.9% | -8.4% | u | 44.7µM* | u
CCN(CC)S(=O)(=O)c1ccc2c(c1)N(CC(=O)Nc1ccccc1F)C(=O)C1CCCN21 (configuration not stated) | x | x | 27.9% | -6.7% | 5.5%[59 µM] | -1.4%
CCN1C(=O)CC(c2ccc(OC(C)C)cc2)C1=O (configuration not stated) | -2.2% | -6.1% | 5.5% | -3.1% | 6.9% | -10.5%
CN1CCC(N(C)C(=S)NC(=O)c2cc(-c3cccc(Br)c3)nc3ccccc23)CC1 | 21.2µM* | -18.9% | -10.9% | 12.6µM* | u | u
O=S(=O)(NCc1cccnc1)c1ccc2ccccc2c1 | -2.8% | -0.4% | -0.7% | 2.8% | 12.8% | 3.0%
CC(=O)Nc1c(O)nc(SCC(=O)Nc2nnc(SCc3ccccc3)s2)[nH]c1=O | u | 35.5µM* | 7.5% | u | 20µM* | u
CCN1CCN(c2nc3sc4c(c3c(=O)n2-c2ccc(OC)cc2)CCCCC4)CC1 | -4.8% | -8.7% | -6.3% | u | u | u
CCOc1cc(-c2sc(Nc3ccc(CC)cc3)n[n+]2-c2ccccc2)ccc1OC | -23.0% | x | -11.6% | u | -11.0%[2.33 µM] | u
CCOC(=O)N1CCN(C(=O)c2ccc(CS(=O)(=O)c3ccccc3OC)o2)CC1 | -6.6% | 79.4µM* | 33.2% | 0.0% | 22.0%[59 µM] | 7.3%
Cc1ccccc1-n1nc2c(c1NC(=O)c1ccc(Br)o1)CSC2 | -27.2% | u | -5.0% | u | 44.7µM* | -37.0%
COc1ccccc1Nc1nc(-c2cccc([N+](=O)[O-])c2)cs1 | -2.4% | 11.2µM* | -14.0% | u | u | u
Cc1cc(C)c(S(=O)(=O)Nc2nnc(C3CCCCC3)s2)c(C)c1 | u | 5.0% | 16.7% | -5.2% | 70.8µM* | -37.9%
Cc1c(C(=O)c2ccc(F)cc2)c2ccccn2c1CCc1ccccn1 | -12.1% | -27.5% | 8.3% | -30.1% | 44.7µM* | -38.9%
Cc1ccc(C)c(C2=NNC(=O)CC2)c1 | -0.4% | x | -6.0% | -21.3% | x | x
SMILES | PLK1 PBD block | Sfp inh | HP1b binding inh | JMJD2A Tudor | G9a block | BAZ2B block
CC1(C)O[C@H]2O[C@@H]([C@H](O)CON3C(=O)c4ccccc4C3=O)[C@H](O)[C@H]2O1 | x | 20.5% | x | x | x | x
COC(=O)C(C)Sc1nnc2cc(C)c3cc(C)cc(C)c3n12 (configuration not stated) | x | x | 29.7% | -17.9% | 8.91µM* | u
Cc1oc(-c2cccc(Cl)c2)nc1CN1CCC(C(=O)NCc2cccnc2)CC1 | -3.1% | 3.5% | 9.9% | 10.3% | 20.5%[59 µM] | -10.7%
Cc1ccc2[nH]c(C)cc(=S)c2c1 | u | u | -4.1% | -33.2% | u | -15.7%
Cc1ccc(C(=O)CSC2=C(C#N)C(c3ccco3)C3=C(CC(C)(C)CC3=O)N2)cc1 (configuration not stated) | -15.6% | -27.7% | 1.6% | u | 39.8µM* | u
COc1ccc(-n2c(=O)c(-c3ccccc3)nc3cncnc32)cc1 | x | -1.6% | x | x | 7.2%[0.501 µM] | x
Cc1cc2c(s1)c1cnn(Cc3c(F)c(F)c(C(F)(F)F)c(F)c3F)c(=O)c1n2C | x | x | x | -24.7% | x | x
c1ccc2c3c([nH]c2c1)-c1[nH]ncc1CC3 | -14.1% | 2.8% | -16.5% | u | 35.5µM* | u
CCOC(=O)CSc1c(-c2ccc(Cl)cc2)[nH]c2ccccc12 | 5.97µM* | 16.7% | 3.1% | 22.4µM* | -12.5%[59 µM] | 8.6%
O=C(Nc1ccc2snnc2c1)N1CCOCC1 | -23.8% | -10.8% | 21.1% | -5.5% | u | 8.7%
CC(N)(C(=O)O)c1cccc(CC(=O)O)c1 (configuration not stated) | x | -22.4% | x | x | 19.0%[59 µM] | x
O=C(NCC(c1ccco1)N1CCN(c2ccccc2)CC1)c1cccs1 (configuration not stated) | -8.5% | x | -7.9% | -34.5% | u | -7.2%
O=C(NNC(=O)c1ccccc1Cl)c1ccc(-n2cncn2)c([N+](=O)[O-])c1 | -6.4% | x | 36.1% | -9.4% | 12.7%[12.7 µM] | -5.9%
COc1cc(/C=C(\C#N)C(=O)Nc2ccccc2C(=O)O)cc(Cl)c1OC | 21.2µM* | 5.9% | 0.8% | -20.1% | -46.2% | -13.1%
COC(=O)c1ccccc1NC(=O)CNc1cc(OC)c(OC)cc1C | -7.3% | -8.1% | -23.2% | u | 20µM* | 44.7µM*
N#Cc1cccc(-c2nccc(-n3ccnc3)n2)c1 | x | 50.1µM* | x | x | u | x
Cc1cccc(NC(=O)c2ccc(Cl)c(S(=O)(=O)N3CCc4ccccc43)c2)n1 | -1.9% | x | 12.0% | -15.2% | -25.8%[12.7 µM] | 16.2%
COc1ccccc1Nc1nc(N)nc(CN2CCCCC2)n1 | -10.4% | -3.8% | 6.8% | -16.5% | u | -37.9%
COC(=O)N1C(=O)[C@@](CC(C)C)(c2ccccc2)N1C(=O)OC | x | -9.2% | x | x | 50.1µM* | -31.0%
CC(C)(C)c1ccc(Cn2nnc3c(=O)[nH]c(C4CCCN(C(=O)c5cccs5)C4)nc32)cc1 (configuration not stated) | -12.9% | -20.7% | -10.2% | -34.8% | u | -25.2%
